Consider 40 molecules from PubChem BioAssay (NCI).

Molecules are shown by their SMILES. The panel holds about 83,000 compounds, 20% with a hit somewhere; the sample as a whole holds those more often.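 Testing used 96-well plates and a 48-hour single-concentration exposure. Example: -40 means 40% of the starting cells died.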 Calls of active or inactive are those of the source. *1 amine or outer side, *2 acyl side, *3 side chain or, on linkers, in order; H or OH if unused. Where a SMILES comes first, the peptide text is derived from it. Bridges are numbered along the chain shown (N, C = ends). Roman numbers before positions name the chains, in order. [ ]: non-standard residue; d: D form. Actinocin(1to9) = Cc1c2oc3c(C)ccc(C(=O)[*:2])c3nc-2c(C(=O)[*:1])c(N)c1=O; NMeV = CN[CH](C(=O)O)C(C)C; Sar = CNCC(=O)O

This test deals with HCT-116 colon. The test is described as follows: NCI-60 one-dose screen, 48 h (100 = growth as untreated, 0 = no growth, -100 = all killed). As to conditions: 10 µM unless noted. The procedure:
Growth inhibition of the HCT-116 human tumor cell line is measured as a screen for anti-cancer activity. Cells are grown in 96 well plates and exposed to the test compound for 48 hours. Compounds are tested at a single concentration, which is 10^-5 M for most compounds. The reported endpoint is percent growth (GI% or GIPRCNT), where numbers from 0 - 100% represent growth inhibition, and numbers from -100% - 0 represent cell death. For example, a value of 40 represents 60% growth inhibition. A value of 0 means no net growth occurred over the course of the experiment. A value of -40 indicates 40% of cells at the beginning of the experiment died by the end of the experiment. A value of -100 means all cells are dead at the end of the experiment.
NCI-60 Human Tumor Cell Lines Screen was performed using the standard one-dose NCI protocol, which is described in more detail at https://dtp.cancer.gov/discovery_development/nci-60/default.htm.
Compounds with GIPRCNT values below 10 were considered active. Activity score was based on GIPRCNT using the following formula: […]
Score is 0 for GIPRCNT values of 100 or above, 50 for GIPRCNT values of 0, and 100 for GIPRCNT values of -100.
Consider `CCCCCCCCCCCCCCCC[N+]1(C)CCCC1c1cccnc1` (stereo not given), for which the growth is 35% (inactive).
As for `Oc1ccc(Cl)cc1C(c1cc(Cl)ccc1O)C(Cl)(Cl)Cl`, the growth was -35.2% (active).
For the molecule `Oc1ccc(Br)cc1Sc1cc(Br)ccc1O`, the growth is 34.3% (inactive).
For the molecule `NC1=C(Br)C(=O)c2ncccc2C1=O`, the growth was -46.4% (active).
As for `COc1ccc2nc3cc([N+](=O)[O-])ccc3c(NNc3ccccc3)c2c1`, the growth was 41.2% (inactive).
On to `COC(=O)[C@]1(C)CCC[C@]2(C)c3ccc(C(C)C)cc3C(=O)[C@@H](Br)[C@@H]12`, for which the growth was 85.3% (inactive).
Regarding `C[C@@]1(CO)[C@H](O)CC[C@@]2(C)[C@H]1CC[C@H]1C[C@@H]3C[C@@]12CC[C@@]3(O)COC(=O)CN`, the growth was 33.3% (inactive).
`CCC(C)C(N)C(=O)NC(CC(N)=O)C(=O)NC(CC(C)C)C(=O)NC(CCCCN)C(=O)NC(C)C(=O)NC(CC(C)C)C(=O)NC(C)C(=O)NC(C)C(=O)NC(CC(C)C)C(=O)NC(C)C(=O)NC(CCCCN)C(=O)NC(CCCCN)C(=O)NC(C(=O)NC(CC(C)C)C(N)=O)C(C)CC` (stereo not given): the growth is 82.5% (inactive).
Next, `Cn1ccc(=Nc2ccc(NC(=O)c3ccc(N=c4ccn(C)c5ccc([N+](=O)[O-])cc45)cc3)cc2)cc1`: 32.6% (inactive).
Next, `O=C(Nc1cccc(C(F)(F)F)c1)Oc1ccc(Cl)c2cccnc12`: 0.974% (active); `CCC(C)C1NC(=O)C(NC(=O)c2c3nc4c(C(=O)NC5C(=O)NC(C(C)CC)C(=O)N6CCCC6C(=O)N(C)CC(=O)N(C)C(C(C)C)C(=O)OC5C)ccc(C)c4oc-3c(C)c(=O)c2N)C(C)OC(=O)C(C(C)C)N(C)C(=O)CN(C)C(=O)C2CCCN2C1=O` (stereo not given) (I: TIP[Sar][NMeV] / II: TIP[Sar][NMeV]; ester I:1-I:C, II:1-II:C; linker I:N-II:N via Actinocin(1to9); configuration not given here): 0.361% (active); `CCN(CC)CC(O)CNc1ccc(NCC2CO2)c2c1C(=O)c1ccccc1C2=O` (stereo not given): -11.2% (active).
Turning to `O=C1C(=O)c2cc([N+](=O)[O-])ccc2-c2ccccc21`, the growth was -92.5% (active).
For the molecule `O=C(/C(Cl)=N/O)c1ccc(-c2ccccc2)cc1`, the growth was 113% (inactive).
Regarding `Cc1nnc(N/N=C/c2ccc([N+](=O)[O-])o2)[nH]c1=O`, the growth was 9.54% (active).
Consider `O=C1C(=O)c2cccnc2-c2ncccc21`, for which the growth was -100% (active).
With `CC1(C)CCCC2=C1C(=O)N(SC(Cl)(Cl)Cl)C2=O`, the growth is 75.5% (inactive).
For the molecule `CSc1nc(C)c(C(=O)CCN2CCN(c3ccccn3)CC2)s1`, the growth was 105% (inactive).
Take `COc1cc(-c2ccc(-[n+]3nc(-c4ccc([N+](=O)[O-])cc4)nn3-c3ccc([N+](=O)[O-])cc3)c(OC)c2)ccc1-[n+]1nc(-c2ccc([N+](=O)[O-])cc2)nn1-c1ccc([N+](=O)[O-])cc1`: the growth is 6.85% (active).
Take `Cc1ccc(Nc2ccc(O)c3c2C(=O)c2c(O)ccc(Nc4ccc(C)cc4)c2C3=O)cc1`: the growth was 93.5% (inactive).
Under `O=C1C=CC(=O)N1c1cccc2c1CCCC2` stands 95% (inactive).
Regarding `CCCCCCCCCCCC1=NCCCN1CCCC`, the growth is 83.6% (inactive).
Turning to `CCCCCCCCC(=O)OCCCC(CCC(CCC1CCCO1)OC(=O)CCCCCCCC)OC(=O)CCCCCCCC` (stereo not given), the growth was 92.4% (inactive).
Turning to `NC(CS/C(Cl)=C/Cl)C(=O)O` (stereo not given), the growth was 84.4% (inactive).
Turning to `COc1ccc2nc3cc(Cl)ccc3c(NCCCCCN3CCCCC3)c2c1`, the growth was -61.5% (active).
Take `CCOC(=O)C1(C)CCCC1N` (stereo not given): the growth was 111% (inactive).
As to `CC(=O)OC1CC2CCC1(C)C2(C)C` (stereo not given), the growth is 107% (inactive).
For `COC1CC(C)C(OC)c2cc(O)cc(c2O)NC(=O)/C(C)=C/C=C\C(C)C(OC(N)=O)/C(C)=C\C(C)C1OC` (stereo not given), the growth was -92.8% (active).
Take `CC/C(=C(/CC)c1ccc(O)cc1)c1ccc(O)cc1`: the growth is 29.3% (inactive).
For the molecule `O=C1Nc2ccc(Br)cc2C1=O`, the growth was 94.2% (inactive).
Take `CCOc1ccc(Nc2nc3c(s2)C(=O)c2ccccc2C3=O)cc1`: the growth is 52.7% (inactive).
`O=[N+]([O-])c1ccc(N2CCN(Cc3ccccc3)CC2)c2c1no[n+]2[O-]`: the growth is -86% (active).
`[Cl-].[Rh+3].c1ccc(-c2ccnc3c2ccc2c(-c4ccccc4)ccnc23)cc1.c1ccc(-c2ccnc3c2ccc2c(-c4ccccc4)ccnc23)cc1.c1ccc(-c2ccnc3c2ccc2c(-c4ccccc4)ccnc23)cc1`: the growth is 87.3% (inactive).
On to `CCSc1nc2ccccc2o1`, for which the growth was 111% (inactive).
Turning to `Oc1ccc2ccccc2c1N=Nc1ccccn1`, the growth is 1.41% (active).
`O=C(CBr)c1ccc(OC(=O)c2ccccc2)cc1`: the growth is 75.6% (inactive).
In the case of `O=[N+]([O-])c1ccc(C2N(Cc3ccc(Cl)cc3)CCN2Cc2ccc(Cl)cc2)cc1`, the growth is 72.8% (inactive).
Under `COc1c(C)c2c(c(O)c1C/C=C(\C)CCC(=O)O)C(=O)OC2` stands 13.3% (inactive).
Turning to `C/C=C/c1cc2c(c(=O)o1)C(=O)[C@@H](O)[C@H](C)O2`, the growth was 14.1% (inactive).
With `O=C(c1ccccc1)C(Br)C(Br)c1ccccc1` (stereo not given), the growth was -95.7% (active).
